# Source: PubChem
# TbREL1 primary – TbREL1 RNA ligase inhibitors, primary screen, biochemical, FRET fluorescence. TbREL1 RNA ligation. inhibition, % at 9.66 µM. AID 1117264, 2014. hit rate 0.49% among 89,000;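 active = inhibition above the mean inhibition across all screened compounds plus 3 SD, cut at about 11% in these data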;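 note: 0% = plate median of test wells and 100% = NSC42067 control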
# Target sequence (P86926 whole entry, looked up): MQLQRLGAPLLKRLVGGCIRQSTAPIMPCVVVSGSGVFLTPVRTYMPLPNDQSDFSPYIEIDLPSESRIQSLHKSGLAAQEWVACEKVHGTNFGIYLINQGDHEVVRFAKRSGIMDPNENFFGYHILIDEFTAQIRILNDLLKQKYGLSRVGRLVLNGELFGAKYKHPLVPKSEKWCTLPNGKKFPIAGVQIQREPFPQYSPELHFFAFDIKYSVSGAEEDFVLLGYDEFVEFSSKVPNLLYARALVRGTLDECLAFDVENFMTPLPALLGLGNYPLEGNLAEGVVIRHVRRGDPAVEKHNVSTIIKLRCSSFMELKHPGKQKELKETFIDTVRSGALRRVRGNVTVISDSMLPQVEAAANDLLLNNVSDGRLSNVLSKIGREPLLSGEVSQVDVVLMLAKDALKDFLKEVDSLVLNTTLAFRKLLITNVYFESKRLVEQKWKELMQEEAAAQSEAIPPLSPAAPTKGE
# TbREL1 confirm – TbREL1 RNA ligase inhibitors, confirmation, biochemical, FRET fluorescence, triplicate. shares compounds with TbREL1 primary. TbREL1 RNA ligation. inhibition, % at 9.66 µM. hit rate 37% among 390. AID 1117282, 2014;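 active = mean inhibition across replicates above a set limit taken from the earlier primary screen, cut at about 11% in these data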;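 note: 0% = REL1 with substrate and DMSO and 100% = REL1 plus control inhibitor NSC42067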
# * hit, by the source's call. This excerpt belongs to a sample that is enriched for hits.
SMILES,TbREL1 primary,others
Cc1cccc(OCC(O)Cn2c(=N)n(CCN3CCCCC3)c3ccccc32)c1 (configuration not stated),11.9*,TbREL1 confirm=7.5
C[C@@H]1CCN(C2CC2)S(=O)(=O)c2ccc(N3CC[C@@H](O)C3)cc2O1,0.3,
CC(C)C[C@H]1COc2cc(N3CCOCC3)ccc2S(=O)(=O)N1,0.8,
CC(C)Oc1ccc(S(=O)(=O)N2CCOCC2)cc1NC(=O)C1=NN(c2ccccc2)C(=O)CC1,3.6,
Cc1cc(=O)n(-c2ccc(C(=O)O)cc2)[nH]1,-0.3,
CCCCCCC/C=C(\C)[C@@H](O)[C@@H](C)C(=O)N1CCC[C@@H]1C(=O)O[C@H](C(=O)O[C@@H](C)C(=O)O)[C@@H](C)CC,3.4,
CCCCC[C@H](C)N1C[C@@H](COCc2ccccc2)Oc2cc(N3CC[C@@H](O)C3)ccc2S1(=O)=O,2.2,
COc1ccc(Cl)cc1N(CC(=O)N1CCCC1)S(=O)(=O)c1ccc(C)cc1,12.5*,TbREL1 confirm=3.7
COC(=O)[C@]12C[C@H](CC(=O)NCC3CCCCC3)C(=O)N(CCc3ccc(OC)c(OC)c3)C1=C[C@H](C(C)C)O[C@@H]2C1CC1,2.2,
C=CCN1C(=O)[C@H](CC(=O)NCCc2ccccc2OC)[C@@]2(C(=O)OCC)CCCC=C12,-2.9,
CC1CCCCC1NC(=O)CSc1ncnc2sccc12 (configuration not stated),-3.3,
CC(/C=N\NC(=O)CSc1nnc(-c2ccc(Br)cc2)n1-c1ccccc1)=C\c1ccco1,1.2,
COc1ccc(OCC(O)Cn2c(=N)n(Cc3ccccc3)c3ccccc32)cc1 (configuration not stated),9.9,
NS(=O)(=O)c1ccc(F)c(C(=O)O)c1,3.4,
CC(=O)CSc1nc(N)c(C#N)c(-c2cccs2)c1C#N,2.7,
Cc1ccc(OCc2nnc(SCC(=O)Nc3ccc(S(=O)(=O)Nc4cc(C)nc(C)n4)cc3)n2Cc2ccco2)cc1,5.7,
CC(C)C(N)c1csc(NC(=O)Nc2ccccc2C(C)(C)C)n1 (configuration not stated),13.3*,TbREL1 confirm=8.6
CC(C)c1ccc(NC(=O)Nc2nc(C(N)CCc3ccccc3)cs2)cc1 (configuration not stated),7.4,
C#CCCC(=O)Nc1sc2c(c1-c1nc3ccccc3s1)CCN(C(C)C)C2,4.6,
O=C(COC(=O)c1ccccn1)NC12CC3CC(CC(C3)C1)C2,-0.2,
CCOc1cccc(=O)c2c(C)n(-c3ccc(C(=O)O)cc3)c(C)c12,45.7*,TbREL1 confirm=11.5*
C#CCNC(=O)C[C@@H]1C(=O)N2CCCC3=C2[C@@]1(C(=O)OC)CCCC3,-0.4,
CC1CN(S(=O)(=O)c2ccc(C(=O)Nc3ccc(S(=O)(=O)N4CCOCC4)cc3)cc2)CC(C)O1 (configuration not stated),-1.2,
Nc1ccc(-c2nc3ccc([N+](=O)[O-])cc3[nH]2)cc1,3.0,
COC(=O)C1=C(C)N(Cc2ccc(C(F)(F)F)cc2)C(=NCc2ccccc2C(F)(F)F)NC1c1ccc(Cl)cc1 (configuration not stated),11.3*,TbREL1 confirm=16.2*
SMILES,TbREL1 primary,others
Cc1ccc(-c2nc(C3CCCN(S(=O)(=O)c4ccccc4)C3)no2)cc1 (configuration not stated),4.0,
N=c1n(CCO)c2ccccc2n1CCN1CCCCC1,5.5,
CCOC(=O)C(CC)n1cnc2c(nnn2-c2ccc(C)cc2)c1=O (configuration not stated),18.6*,TbREL1 confirm=1.8
CCCCOc1ccc(C(=O)NC2CCCCN(Cc3ccc(C)cc3)C2=O)cc1 (configuration not stated),-1.3,
COC(=O)[C@@H](Cc1ccccc1)NC(=O)[C@H]1O[C@@H](n2cnc3c(=O)[nH]c(N)nc32)[C@H](O)[C@@H]1O,-4.6,
COC(=O)C1=C(C)N(Cc2ccc(Cl)cc2)C(=S)NC1c1cccc(Br)c1 (configuration not stated),-3.1,
CCN(CC)C(=O)CN1C(=O)C2CCCCN2C(=O)c2ccccc21 (configuration not stated),4.8,
O=C(Nc1sc2c(c1-c1nc3ccccc3s1)CCNC2)C(F)F,0.2,
O=C(CN1C(=O)C2(OCCCO2)c2ccccc21)NCc1ccccc1Cl,0.2,
Cn1c(=O)c2cc(S(=O)(=O)N3CCN(CCO)CC3)ccc2n(C)c1=O,0.3,
Nn1c(SCC(=O)Nc2ccc(OCc3ccccc3)cc2)nnc1-c1cc(-c2ccc(F)cc2)n[nH]1,8.4,
Cc1ccc(C2(C)NC(=O)N(CC(=O)NCCC3=CCCCC3)C2=O)cc1 (configuration not stated),-0.8,
COC(=O)C1=C(C)N(CCCC(=O)O)C(=O)NC1c1ccc2c(c1)OCO2 (configuration not stated),1.7,
